According to PubChem BioAssay AID504406 (Broad Institute, 2011):
In all, about 320,000 compounds went through this assay and about 190 (0.059%) were called active. The sample as a whole holds a higher share of actives than the screen did. A number with no mark means an inactive call. Cut-off read from the data, not from the text of the source: active = inhibition above about 10% (passing the limit was not always enough); inconclusive = no clear call, values can overlap the other calls.

Molecular target: UDP-galactopyranose mutase (Mycobacterium tuberculosis (strain ATCC 25618 / H37Rv)) (UniProt P9WIQ1)
Assay: M. tuberculosis UGM enzyme inhibitors, primary screen, biochemical, fluorescence polarization, single point (AID 504406)
Settings: purified UGM, fluorescence polarization probe displacement; at 10 µM; hits give high values

Sequence of UDP-galactopyranose mutase (Mycobacterium tuberculosis (strain ATCC 25618 / H37Rv)) (P9WIQ1 whole entry, looked up): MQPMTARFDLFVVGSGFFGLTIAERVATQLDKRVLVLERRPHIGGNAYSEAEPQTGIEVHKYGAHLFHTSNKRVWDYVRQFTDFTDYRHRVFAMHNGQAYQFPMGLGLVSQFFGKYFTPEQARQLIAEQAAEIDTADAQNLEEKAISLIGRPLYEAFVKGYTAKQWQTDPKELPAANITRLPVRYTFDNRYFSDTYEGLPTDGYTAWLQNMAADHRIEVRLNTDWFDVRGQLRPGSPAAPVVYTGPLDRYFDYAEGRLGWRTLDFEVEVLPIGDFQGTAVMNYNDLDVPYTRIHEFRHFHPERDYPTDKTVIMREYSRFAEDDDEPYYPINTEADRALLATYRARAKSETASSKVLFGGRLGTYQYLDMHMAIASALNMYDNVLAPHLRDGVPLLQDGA

| Structure (SMILES) | inhibition |
| --- | --- |
| Cc1ccc2c(CC(=O)NCc3cccs3)coc2c1 | -2.27% |
| O=C(C[n+]1cc(Br)cc2ccccc21)c1ccc(F)cc1 | -0.457% |
| COc1cccc(NC(=O)Cn2c3ccccc3c3nc4n(c(=O)c32)CCS4)c1 | 0.23% |
| COc1ccc(/C=C(/NC(=O)c2ccco2)C(=O)Nc2ccc(C(C)=O)cc2)cc1 | 0.676% |
| O=c1c2cc(-c3ccccc3)sc2nc2n1N=C(c1cccs1)CS2 | 0.0849% |
| CCOc1c(Nc2cccc(Cl)c2)c(=O)c1=O | 1.65% |
| O=C(COC(=O)CCCSc1nc2ccccc2[nH]1)Nc1ccc(Oc2ccccc2)cc1 | -1.64% |
| CCN(C(=O)COC(=O)CCC(=O)c1cccs1)C1CCCCC1 | 0.798% |
| Cc1ccc(S(=O)(=O)N(CC(=O)N/N=C/c2ccc(F)cc2)c2cccc3cccnc23)cc1 | 1.31% |
| Cc1ccc(-c2nn(-c3cccc(F)c3)cc2CNCCc2ccncc2)o1 | -3.08% |
| COc1ccc(CCN2C(=O)c3[nH]nc(-c4ccccc4O)c3C2c2ccc(C)cc2)cc1OC (stereo unspecified) | 2.57% |
| Cc1ccc(C(O)P(=O)(OC(C)C)c2ccc(N(C)C)cc2)cc1 (stereo unspecified) | -1.46% |
| COc1ccc(-c2cc(C(=O)N3CCN(c4ccc(F)cc4)CC3)no2)cc1 | 0.979% |
| Oc1ccc2ccc3cccc[n+]3c2c1 | 45.7% (active) |
| CCc1ccc(Nc2n[n+](-c3ccccc3)c(-c3cccc(Cl)c3Cl)s2)cc1 | 1.25% |
| CCOCCN(C=O)c1cccc(OC)c1 | -2.42% |
| COc1cc(/C=C/C(=O)OCC(=O)NC2CC2)cc(OC)c1OC | 0.117% |
| Cc1ccc(NC(=O)c2ccn(C(=O)Nc3ccccc3)n2)c(C)c1 | 0.808% |
| COc1cccc(CNS(=O)(=O)c2ccc3c(c2)N(C(C)=O)CCS3)c1 | 0.635% |
| CC1CCC2(CC1)NC(=O)N(CC(=O)c1cccn1C)C2=O (stereo unspecified) | -1.14% |
| CNC[C@@H]1Oc2c(NS(C)(=O)=O)cccc2C(=O)N([C@@H](C)CO)C[C@H]1C | -0.151% |
| COc1ccc2c(c1)c(=O)c(C(=O)c1ccc(Cl)cc1)cn2CC(=O)Nc1ccc(F)cc1 | -1.48% |
| Cn1c(CC2Sc3ccccc3NC2=O)nnc1SCC(=O)c1ccc(Cl)cc1 (stereo unspecified) | 1.26% |

| Structure (SMILES) | inhibition |
| --- | --- |
| O=C(O)C1CC=CCC1C(=O)NCCc1ccccc1 (stereo unspecified) | -0.437% |
| Cc1ccc(S(=O)(=O)N2CCC(C)CC2)cc1C(=O)NCc1ccccn1 | -2.55% |
| Cc1[nH]c2ccccc2c1CCN(Cc1cccs1)C(=S)NC(C)(C)C | 1.01% |
| O=C1CCc2cc(S(=O)(=O)Nc3ccc(C(F)(F)F)cc3)cc3c2N1CC3 | -0.849% |
| C(=C\c1ccccc1)/CSc1nnc(-c2cccnc2)n1Cc1ccco1 | 1.26% |
| Cc1ccc2c(c1)C1CN(C)CCC1N2S(=O)(=O)c1ccc(Oc2ccc([N+](=O)[O-])cc2)cc1 (stereo unspecified) | 3.72% |
| O=C(NCc1cccnc1)Nc1cccc(NC(=O)NCc2cccnc2)c1F | -4.12% |
| CCCn1nnnc1NCc1ccc(CC)cc1 | -1.05% |
| COC(=O)C[n+]1cccc2ccccc21 | 13.9% (active) |
| O=C(O)c1ccc(F)c(S(=O)(=O)Nc2ccccc2)c1 | 2.67% |
| COc1cccc(CNC(=O)CCC2CCCN(C(=O)c3ccoc3C)C2)c1 (stereo unspecified) | -0.384% |
| CCCCn1c(-c2cccc(C)c2)nc2cc3[nH]c(=O)c(C(C)C)nc3cc21 | -1.53% |
| CCN(CC(=O)Nc1cccc(S(N)(=O)=O)c1)Cc1nc2ccccc2c(=O)[nH]1 | 0.435% |
| COc1ccc([N+](=O)[O-])cc1NC(=O)c1ccc(N(Cc2ccccc2C)S(C)(=O)=O)cc1 | 0.0791% |
| CC(C)Oc1ccccc1C(=O)NC(CO)C(=O)O (stereo unspecified) | -1.15% |
| Cc1cccc(NC(=O)c2ccc3c(=O)n(CC4CCCO4)c(=S)[nH]c3c2)c1 (stereo unspecified) | 0.387% |
| O=C(Nc1ccc(F)c(Cl)c1)C1CCN(S(=O)(=O)c2cccnc2)CC1 | 0.143% |
| Cc1ccc(NS(=O)(=O)c2ccc(F)cc2)nc1 | -0.636% |
| COc1ccc(OC)c(CCNC(=O)CCn2ccc3cc(S(=O)(=O)N4CCCC4)ccc32)c1 | -0.0435% |
| CC(C)N(C(=O)Cn1cc(SCC(=O)N2CCCC2)c2ccccc21)C(C)C | 0.81% |
| C=C(Br)CN1CCN(CC(=C)Br)CC1 | 2.58% |
| CCCCN(CC)CCNC(=O)CCNC(=O)Cn1ccc2ccccc2c1=O | 0.375% |
| CN1CCN(S(=O)(=O)c2cccc(C(=O)N3CCc4ccccc43)c2)CC1 | 2.67% |

| Structure (SMILES) | inhibition |
| --- | --- |
| Cc1ccc(C2(c3ccc(C)cc3)NC(=O)N(Cc3c(C)noc3C)C2=O)cc1 | 2.04% |
| COc1ccc(N(CC(=O)NC2CCCCC2)C(=O)CNC(=O)c2ccco2)c(OC)c1 | 2.4% |
| COC(=O)c1c(NC(=O)COc2ccc(Cl)cc2Cl)sc2c1CC(C)(C)NC2(C)C | -3.8% |
| CCN(CC)CCn1cnc2c1c(=O)n(CCOC(=O)c1cc(OC)c(OC)c(OC)c1)c(=O)n2C | 0.786% |
| CC(C)N1C(=S)SC(C)(C)C1n1oc(=O)n(-c2ccc(Cl)c(Cl)c2)c1=O (stereo unspecified) | -0.52% |
| CC1CC(=O)N(CC(=O)Nc2cccc(Cl)c2)c2ccccc2S1(=O)=O (stereo unspecified) | -0.479% |
| O=C(CCCN1C(=O)c2ccccc2C1=O)Oc1ccc(Cl)cc1 | 1.46% |
| Cc1c(Cl)cccc1NC(=O)CCC(=O)N/N=C/c1ccco1 | 2.71% |
| CSCCC(NS(=O)(=O)c1ccc2c(c1)oc(=O)n2C)C(=O)NCc1ccccc1 (stereo unspecified) | 7.62% |
| O=C(COc1cc(Cl)c(Cl)cc1Cl)NCCc1ccccn1 | 1.96% |
| O=C(OCc1cc(=O)n2ccsc2n1)C1(c2ccc(Cl)cc2)CC1 | -0.701% |
| COc1ccccc1/C=C/C(=O)OCC(=O)NC1CCCCCC1 | -0.893% |
| Nc1ncc(CN2CCCC(C(=O)Nc3ccc(-c4ccco4)cc3)C2)cn1 (stereo unspecified) | -0.194% |
| CC(=O)c1nn(-c2cccc(Br)c2)cc1C(=O)c1cccc2ccccc12 | 2.24% |
| COc1ccc(OC)c(C2N(c3ccccn3)C(=O)C3CCCN32)c1 (stereo unspecified) | -1.67% |
| COC(=O)C1(C)CC1(c1ccccc1)c1ccccc1 (stereo unspecified) | -0.587% |
| CCOC(CNC(=O)C1CCN(S(=O)(=O)c2ccc3nc4c(c(C(=O)O)c3c2)CC(C)CC4)CC1)OCC (stereo unspecified) | -0.608% |
| Nc1nc(NC(=O)/C=C/c2ccc(F)cc2)nn1-c1ccccc1 | -1.05% |
| Cn1c(=O)cc(OCC(=O)N2CCN(c3ccccc3F)CC2)c2ccccc21 | 0.591% |
| O=C(Cc1ccccc1F)NC1CCSc2ccccc21 (stereo unspecified) | 1.04% |
| C#CCNC(=O)[C@H](Cc1ccc(C(=O)c2ccccc2)cc1)NC(=O)OC(C)(C)C | -0.186% |
| CC(CCc1ccccc1)NCC(O)c1cccc([N+](=O)[O-])c1 (stereo unspecified) | -0.221% |
| COc1ccc([N+](=O)[O-])cc1N(CC(=O)Nc1ccccc1C(=O)N1CCOCC1)S(C)(=O)=O | -1.48% |

| Structure (SMILES) | inhibition |
| --- | --- |
| Nc1ccc2nc3c(=O)[nH]c(=S)[nH]c3nc2c1 | 15.2% (active) |
| O=C(NNC1=NCCC1)c1cccc(S(=O)(=O)N2CCCCC2)c1 | 2.86% |
| COCCn1c(SCc2nc3cc(OC)c(OC)cc3c(=O)[nH]2)nnc1-c1ccncc1 | 0.376% |
| COc1ccc(N2CCN(S(=O)(=O)c3cc(Br)cnc3N)CC2)cc1 | 1.41% |
| O=C1CCC(Cc2ccccc2)N1 (stereo unspecified) | 1.36% |
| COc1ccc(CNS(=O)(=O)c2ccc(NC(=O)N3CCCCC3)cc2)cc1 | 0.444% |
| CCOc1ccc(CCNC(=O)COC(=O)c2ccc(F)c(S(=O)(=O)N3CCOCC3)c2)cc1OCC | 0.417% |
| CCOC(=O)C1(CCOc2ccccc2)CCN(Cc2ccc(C#CCCO)cc2)CC1 | -2.01% |
| O=C(CC1CCCCC1)Nc1c2c(nn1-c1ccc(F)cc1)CS(=O)(=O)C2 | -1.58% |
| COc1ccc(C(C)NC(=O)C23CC4CC(CC(C4)C2)C3)cc1 (stereo unspecified) | 0.347% |
| Cc1noc(C)c1S(=O)(=O)Nc1ccc(C(=O)O)cc1 | -2.83% |
| COc1ccc(S(=O)(=O)N2CCN(C(=O)c3cc(C)oc3C)CC2)cc1 | -0.865% |
| CCOC(=O)c1cc2c(ccn2C)n1CC(=O)N1CCC(C)CC1 | -2.05% |
| Cc1ccc(C(=O)CSc2nc3ccccc3c(=O)n2N)o1 | -2.34% |
| O=C(CN1C(=O)COc2ccc(Cl)cc21)N1CCOCC1 | -2.04% |
| CC(NC(=O)c1ccc(S(=O)(=O)Nc2ccccc2)cc1)c1ccc(S(N)(=O)=O)cc1 (stereo unspecified) | -0.443% |
| CC(C(=O)O)N1C(=O)c2cccc3cccc1c23 (stereo unspecified) | 3.93% |
| O=C(NCc1ccco1)C1CCCN1S(=O)(=O)c1ccccc1C(F)(F)F (stereo unspecified) | 5.45% |
| CCN(CC)S(=O)(=O)c1ccc(N2CCCC2)c(NS(=O)(=O)c2cccs2)c1 | -0.858% |
| NC(=O)C1CC=CCC1C(=O)OCC(Cl)=C(Cl)Cl (stereo unspecified) | -1.58% |
| COc1cccc(NC(=O)CN(C)CC(=O)c2c(N)n(Cc3ccccc3)c(=O)n(C)c2=O)c1 | 3.19% |
| CCOC(=O)N1CCC(Nc2c(NCCCN3CCN(CC)CC3)c(=O)c2=O)CC1 | -1.72% |
